Screening results as filed in PubChem.
HTR5A ag – HTR5A agonists in luminescence cell assay, primary screen, counter-screen for OPRM1-OPRD1 heterodimer agonist project, full-deck HTS; cell-based; activation, % at 9.3 µM; actives 0.61% (n = 340,000); AID 504692, 2011; in the data active = activation mostly above about 9.5%, no sharp cut-off; inactive = mostly below about 7.6%
Target sequence (P47898 whole entry, looked up): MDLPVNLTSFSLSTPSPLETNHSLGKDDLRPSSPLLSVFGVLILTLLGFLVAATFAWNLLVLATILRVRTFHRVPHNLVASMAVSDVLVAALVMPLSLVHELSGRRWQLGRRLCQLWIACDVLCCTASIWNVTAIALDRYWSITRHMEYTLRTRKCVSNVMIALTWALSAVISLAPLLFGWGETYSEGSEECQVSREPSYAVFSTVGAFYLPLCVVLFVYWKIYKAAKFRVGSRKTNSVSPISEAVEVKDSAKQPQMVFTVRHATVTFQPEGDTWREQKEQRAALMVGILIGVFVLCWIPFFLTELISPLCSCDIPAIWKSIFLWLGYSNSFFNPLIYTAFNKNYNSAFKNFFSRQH
MsrA inhibitor – bovine MsrA enzyme inhibitors, primary screen, biochemical, absorbance, HTS. Methionine sulfoxide reductase A (Bos taurus). purified bovine MsrA, absorbance read-out. inhibition, % at 15.5 µM. actives 0.75% (n = 360,000)
MsrA act – bovine MsrA enzyme activators, primary screen, biochemical, absorbance, HTS | activation, % at 10.6 µM | purified bovine MsrA, absorbance read-out | Methionine sulfoxide reductase A (Bos taurus) | AID 602163, 2012 | actives 0.3% (n = 360,000); in the data active = activation above about 7.5%
HTR5A inv ctr – HTR5A inverse agonists in luminescence cell assay, primary screen, counter-screen for OPRM1-OPRD1 heterodimer inverse agonist project, full-deck HTS. 5-hydroxytryptamine receptor 5A (Homo sapiens), P47898. inhibition, % at 9.3 µM. HTR5A cell line, inverse agonism. actives 0.083% (n = 340,000); in the data active = inhibition mostly above about 23%, no sharp cut-off; inactive = mostly below about 18%
OPRM1-OPRD1 ag – agonists of OPRM1-OPRD1 heterodimerization, primary screen, cell-based, luminescence. Mu-type opioid receptor (Homo sapiens) + Delta-type opioid receptor (Homo sapiens), …. cells. activation, % at 9.3 µM. actives 0.3% (n = 340,000). AID 504326, 2011; in the data active = activation above about 18%
OPRM1-OPRD1 inv – inverse agonists of MOR-DOR heterodimerization, primary screen, cell-based, luminescence. Mu-type opioid receptor (Homo sapiens) + Delta-type opioid receptor (Homo sapiens), …. actives 0.21% (n = 340,000). inhibition, % at 9.3 µM. cell-based MOR-DOR heterodimer luminescence, inverse agonism; in the data active = inhibition above about 22%, passing the limit was not always enough
MsrA conf – bovine MsrA inhibitors, retest, confirmation, biochemical, absorbance, HTS; AID 651822, 2012; purified bovine MsrA, absorbance read-out; actives 41% (n = 2,300); shares compounds with MsrA inhibitor; inhibition, % at 15.5 µM;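 also: coupled to thioredoxin reductase with NADPH and selenocystamine and DMSO as substrate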
Hits are given with their value; 0 = inactive; - = no result given. The list is not random: actives were taken first. Their share in the collection is about 1.9%. Rule as the data show it, unless noted: active = inhibition above about 4.5%; inactive = the rest.

SMILES | HTR5A ag | MsrA inhibitor | MsrA act | HTR5A inv ctr | OPRM1-OPRD1 ag | OPRM1-OPRD1 inv | MsrA conf
CCn1c2ccccc2nc2cc3c(cc21)c(Cl)c(=O)c1ccccc13 | - | 0 | 0 | - | - | - | -
O=c1cc(-c2ccc(O)cc2)oc2ccc(O)cc12 | 0 | 5.5 | 0 | 0 | 0 | 0 | 0
CNc1nc(N)c([N+](=O)[O-])c(NCCO)n1 | 0 | 5.0 | 0 | 0 | 0 | 0 | 0
Cc1ccc(N(C)S(=O)(=O)c2c[nH]c3ccc([N+](=O)[O-])cc23)cc1 | 0 | 5.8 | 0 | 0 | 0 | 0 | 0
CN1/C(=C\C(=O)COC(=O)c2ccc(O)c(O)c2)C(C)(C)c2ccccc21 | - | 4.8 | - | - | - | - | 0
CC(C)C1=CC2C3C(C(C(C)C)=CC(=O)[C@@]3(C)O)C1C(=O)C2(C)O (stereo not given in full) | - | 0 | - | - | - | - | -
Nc1ccc2nc(-c3ccccc3)[nH]c2c1 | 0 | 0 | 0 | 0 | 0 | 0 | -
O=C1c2[nH]nc(-c3ccccc3)c2C(c2ccc(F)cc2)N1Cc1ccccc1 (stereo not given) | - | 0 | - | - | - | - | -
CC1(C)C(c2ccccc2)=NC(c2ccccc2)N1O (stereo not given) | 0 | 0 | 0 | 0 | 0 | 0 | -
C#CCOC(=O)/C(=C/C=C/c1ccccc1)NC(=O)c1ccccc1 | 0 | 5.2 | 0 | 0 | 0 | 0 | 0
Cc1cc2n(c(=O)c1C#N)CCCN2c1ccccc1 | 0 | 6.1 | 0 | 0 | 0 | 0 | 4.5
Cc1cc2sc(NC(=O)c3ccco3)nc2cc1Cl | 0 | 0 | 0 | 0 | 0 | 0 | -
O=C(Cc1cn(Cc2ccccc2)c2ccccc12)Nc1ccc(Nc2cccnc2)cc1 | - | 0 | - | - | - | - | -
CC(=O)N(/N=C1\Sc2ccccc2C1=O)c1ccc(C)cc1C | 0 | 0 | 0 | 0 | 0 | 0 | -
CCOC(=O)CSC1=NC(=O)/C(=C\c2ccc(Cl)cc2)S1 | 0 | 5.2 | 0 | 0 | 0 | 0 | 0
O=C(C(=O)N1CCC(CNS(=O)(=O)c2ccccc2OC(F)(F)F)CC1)c1cc2ccccc2o1 | - | 0 | - | - | - | - | -
[O-][n+]1ccccc1C(O)CSc1ccccc1 (stereo not given) | - | 0 | - | - | - | - | -
Cc1cccc(C)c1NC(=O)C(c1ccccc1OC(F)(F)F)N1CCC(c2ccccc2)CC1 (stereo not given) | - | 0 | - | - | - | - | -
COc1ccc(C=C2SC(=S)NC2=O)c(OC)c1OC | 0 | 4.8 | 0 | 0 | 0 | 0 | 0
CN1/C(=C/C=N/n2cnnc2)C(C)(C)c2ccccc21 | 0 | 4.8 | 0 | 0 | 0 | 0 | 0
CC(=O)Nc1ccc(NC(=O)C2CCN(S(=O)(=O)c3cccc4nonc34)CC2)cc1 | 0 | 0 | 0 | 0 | 0 | 0 | -
Cc1cccc(C(=O)NCC(c2ccco2)N(C)C)c1 (stereo not given) | 0 | 0 | 0 | 0 | 0 | 0 | -
O=C(Nc1ccc2[nH]c(=S)sc2c1)c1ccccc1 | 0 | 5.1 | 0 | 0 | 0 | 0 | 0
COC(=O)c1cccc(Nc2nc(-c3cccnc3)nc3ccccc23)c1 | 0 | 0 | 0 | 0 | 0 | 0 | -
COc1ccc(-c2nnc(-c3ccc(N(C)C)cc3)o2)cc1 | 0 | 0 | 0 | 0 | 0 | 0 | -
SMILES | HTR5A ag | MsrA inhibitor | MsrA act | HTR5A inv ctr | OPRM1-OPRD1 ag | OPRM1-OPRD1 inv | MsrA conf
CC1(C)CCc2cc(-c3ccnc(=S)[nH]3)ccc2O1 | 0 | 0 | 0 | 0 | 0 | 0 | -
CCc1nc(N)c(C#N)c(-c2ccccc2OC)c1C | 0 | 4.7 | 0 | 0 | 0 | 0 | 0
CC(=O)c1ccc(-c2ccc(C(=O)NC3CC(C)(C)NC(C)(C)C3)o2)cc1 | 0 | 5.4 | 0 | 0 | 0 | 0 | 5.3
Cc1cc(Br)cn2c(Cc3ccccc3C(F)(F)F)c(-c3ccco3)nc12 | - | 0 | - | - | - | - | -
COC(=O)c1sc(S(=O)(=O)NCCCN(C)C)c(C(=O)OC)c1C | 0 | 0 | 0 | 0 | 0 | 0 | -
CCCCS(=O)(=O)N1CCCc2nc(-c3ccc(OC)cc3)ccc21 | - | 0 | - | - | - | - | -
c1csc(-c2nnc(-c3ccc(N4CCOCC4)cc3)o2)c1 | 0 | 5.2 | 0 | 0 | 0 | 0 | 0
COc1cc2sc(-c3ccc(S(C)(=O)=O)cc3)c(C(=O)NCCCCO)c2cc1OC | 0 | 5.5 | 0 | 0 | 0 | 0 | 0
COc1ccc(NC(=O)c2sc3nc(N4CCOCC4)c4c(c3c2N)CC(C)(C)OC4)cc1 | 0 | 0 | 0 | 0 | 0 | 0 | -
O=c1[nH]ncc(N/N=C\c2ccncc2)c1Cl | 0 | 9.6 | 0 | 0 | 0 | 0 | 6.0
O=C1CC(C(=O)Nc2ccc(Br)cc2)S/C(=N\N=C\c2ccco2)N1 (stereo not given) | 0 | 0 | 0 | 0 | 0 | 0 | -
CCCN=C(C)C1=C(O)c2ccccc2C1=O | 0 | 0 | 0 | 0 | 0 | 0 | -
Cc1onc(-c2ccccc2)c1C(=O)N1CCN(C(=O)C(=O)c2cccc(C(F)(F)F)c2)CC1 | - | 0 | - | - | - | - | -
Cc1ccc(C)c(C(=O)COC(=O)CNS(=O)(=O)c2ccccc2)c1 | 0 | 0 | 0 | 0 | 0 | 0 | -
O=C(CCCCCn1c(=S)[nH]c2cc3c(cc2c1=O)OCO3)N1CCN(Cc2ccccc2)CC1 | 0 | 0 | 0 | 0 | 0 | 0 | -
COc1ccc(S(=O)(=O)CCC(=O)N2CCN(c3ccc(C(C)=O)cc3)CC2)cc1 | 0 | 4.7 | 0 | 0 | 0 | 0 | 0
CCc1cc2c(=O)c(-c3nc4ccccc4n3C)c(C)oc2c(CN(CC)CC)c1O | 0 | 5.3 | 0 | 0 | 0 | 0 | 0
Cc1nc2c(C)cccn2c1/C(O)=C1\C(=O)C(=O)N(CCN(C)C)C1c1ccco1 (stereo not given) | 0 | 4.7 | 0 | 0 | 0 | 0 | 0
Cc1cc(C)cc(C(O)c2ncc(-c3ccccc3C)[nH]2)c1 (stereo not given) | - | 0 | 0 | - | - | - | -
Cc1cc(C(=O)O)ccc1-n1c(C)cc(/C=C2\SC(=O)NC2=O)c1C | 0 | 5.7 | 0 | 0 | 0 | 0 | 0
Cc1cc(C)c[n+](-c2[nH]c(=O)sc2/C=N/NC([S-])=Nc2ccccc2)c1 | 0 | 4.9 | 0 | 0 | 0 | 0 | 6.2
O=C(O)c1cccc(NC2=C(n3nnc4ccccc43)C(=O)c3ccccc3C2=O)c1 | 0 | 32.5 | 0 | 0 | 0 | 0 | 28.1
COCCCn1cc(CN2CC(N3CCN(C4CCN(C)CC4)CC3)CS2(=O)=O)nn1 (stereo not given) | - | 0 | 0 | - | - | - | -
CC1(C)CCCN(C(=O)c2coc(=O)c(Br)c2)C1 | 0 | 4.9 | 0 | 0 | 0 | 0 | 0
Cc1ccc(-c2ccc(/C=N/n3cnnc3)o2)cc1Cl | 0 | 5.0 | 0 | 0 | 0 | 0 | 0
COC(=O)c1ccc2nc(-c3ccc(C)cc3)c(CC(C)(C)C)n2c1 | - | 0 | - | - | - | - | -
CC(C)c1[nH]nc2c1C(c1cccc(C(F)(F)F)c1)N(Cc1ccccc1)C2=O (stereo not given) | - | 0 | - | - | - | - | -
Cc1ccc(C(=O)N/N=C/c2ccc(-c3ccc(Br)cc3[N+](=O)[O-])o2)o1 | 0 | 0 | 0 | 0 | 0 | 0 | -
COc1ccc(C(=O)NCC2CCN(C(=O)C(=O)c3cccs3)CC2)c(OC)c1 | - | 0 | - | - | - | - | -
